Compound activity deposited in PubChem by National Center for Advancing Translational Sciences (NCATS).
Only some compounds are listed: those with a hit (about 5.7% of all), similar ones and a draw of the others.
B2AR arrestin: qHTS assay of beta-arrestin-biased ligands of beta2-adrenergic receptor; Beta-2 adrenergic receptor (Homo sapiens), P07550; beta-arrestin recruitment to beta2AR, cell-based reporter; Potency, µM (highest dose often 46.1 µM), for the others: top-dose activation, usual class: activators; actives 0.02% (n = 330,000);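 also: 0% = DMSO controls and full agonism = EC100 isoproterenol or metaproterenol; nearly all actives have a fitted effect of over 65% in size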
NPSR antag: qHTS Assay for Antagonists of the Neuropeptide S Receptor: cAMP Signal Transduction; actives 1% (n = 220,000); Q6W5P4; Potency, µM (highest dose often 38.3 µM), inactives show top-dose activity change, negative = inhibition, most hits filed as inhibitors; CHO-NPSR cells, cAMP TR-FRET, antagonist mode; also: nearly all actives have a fitted effect of over 50% in size
Target sequence (Q6W5P4 whole entry, looked up): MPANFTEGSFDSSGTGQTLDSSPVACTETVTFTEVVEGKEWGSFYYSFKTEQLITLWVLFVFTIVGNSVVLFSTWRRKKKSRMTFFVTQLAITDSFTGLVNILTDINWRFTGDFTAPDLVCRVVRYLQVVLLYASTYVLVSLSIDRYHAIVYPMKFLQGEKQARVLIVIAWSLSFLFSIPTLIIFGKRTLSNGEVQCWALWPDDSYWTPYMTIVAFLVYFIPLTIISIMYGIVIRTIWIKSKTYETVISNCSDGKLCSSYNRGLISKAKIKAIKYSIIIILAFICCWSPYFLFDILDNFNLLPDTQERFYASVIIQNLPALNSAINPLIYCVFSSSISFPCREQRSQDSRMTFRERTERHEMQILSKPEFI
Gal4-VP16 FLuc: VP16 counterscreen qHTS for inhibitors of ROR gamma transcriptional activity; Drosophila S2 Gal4-VP16 UAS-luciferase, luminescence, 20 h; Potency, µM (doses to about 53.6 µM), without a hit: at the highest dose activity, negative = inhibition, usual class: inhibitors; actives 3.5% (n = 310,000);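 also: Gal4-VP16 expression switched on by copper sulfate through the metallothionein promoter; nearly all actives have a fitted effect of over 50% in size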
RORg inh: qHTS for inhibitors of ROR gamma transcriptional activity. Nuclear receptor ROR-gamma (Mus musculus), P51450. Drosophila S2 Gal4-RORgamma UAS-luciferase reporter, 20 h. Potency, µM (series often up to 53.6 µM), for the others: at the highest dose activity change, negative = inhibition, most hits filed as inhibitors. actives 5.4% (n = 310,000). AID 2551, 2010; also: nearly all actives have a fitted effect of over 60% in size
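Luminescence from a UAS-regulated Photinus luciferase reporter in stably transfected Drosophila Schneider cells is measured; decreased signal marks ROR gamma inhibition. Fusion expression is induced by 700 uM copper sulfate for 20 hr.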
Active calls of the source: *; ? = inconclusive; . = not tested or not shown; [ ] = another dose, or the depositor's remark. Calls follow the shape of the dose curve; as a rule, active = well fitted curve in the direction sought with a large enough effect; inconclusive = small, poorly fitted or top-dose-only effect, or another doubt; inactive = no such curve, though single readings can be large; an effect the other way counts as inactive or inconclusive. Unless noted, % is scaled to controls: 0 for no effect and ±100 for the full control effect; potency is read from the fitted curve at half-maximal effect.

SMILES	B2AR arrestin	NPSR antag	Gal4-VP16 FLuc	RORg inh
CC1=NN(c2ccccc2)C(=O)C1N=Nc1ccccc1 (stereo not given)	4.7%	-2.4%	-15.6%	?
COC(=O)[C@@H]1C[C@@H]2CC[C@@H](O)C[C@@H]2N1CC1CCCCC1	.	.	-3.0%	-0.2%
CN1CCCN(C(=O)c2ccc(Br)cc2)CC1	0.2%	.	4.1%	?
COC(=O)c1sc(S(=O)(=O)NCCC(=O)O)c(C(=O)OC)c1C	0.0%	3.3%	9.7%	-2.3%
CCC(C)n1c(/C=C/c2ccccc2)nc2ccccc21 (stereo not given)	-0.6%	-53.1%	12.6µM*	10µM*
Cc1nc(CS(=O)(=O)c2ccc(Cl)cc2)cc(Sc2ccc(Cl)cc2)n1	-0.2%	-46.0%[46.1 µM]	11.2µM*	?
CCCC(=O)c1ccc2c(c1)OCCO2	0.0%	0.5%[46.1 µM]	?	44.1%
Cc1ccsc1/C=N/n1c(-c2ccccn2)n[nH]c1=S	-0.3%	-5.2%	?	?
COc1ccc(CN=C2NN=C(c3ccccc3)CS2)cc1	?	-5.2%	-2.2%	2µM*
COc1cccc(C(=O)NC(=S)Nc2nnn(C)n2)c1	2.2%	11.1%	11.2µM*	8.91µM*
COC(=O)C1=C(C)NC(=S)NC1c1sccc1C (stereo not given)	0.1%	12.6%	-9.6%	15.8µM*
CCOC(=O)c1c(-c2ccccc2)csc1NC(=O)CSc1nnc(C)s1	0.3%	-9.4%	?	?
COc1ccc(-c2nnc(SC)o2)c(OC)c1	0.0%	7.0%	-6.7%	1.5%
CCCn1nnnc1NC(=O)COc1ccc(CC)cc1	-0.7%	5.0%	11.2µM*	10µM*
Cc1scc(C(=O)NNC(=S)NCC2CCCO2)c1C (stereo not given)	0.3%	2.0%[46.1 µM]	-24.1%	4.47µM*
CC(C)c1ccc(C(C)NC(=S)NC2CCCCC2)cc1 (stereo not given)	-0.8%	.	2.82µM*	1.41µM*
CCc1ccc2oc(-c3cc(N)cc(C)c3O)nc2c1	0.3%	-1.3%[46.1 µM]	8.91µM*	?
CSc1nc2ccc(NC(=O)c3ccccn3)cc2s1	-0.3%	.	?	?
COc1cccc(CN(C(=O)c2ccc([N+](=O)[O-])cc2)C2CCS(=O)(=O)C2)c1 (stereo not given)	0.0%	.	3.3%	0.2%
COc1cc(/C=N/n2cnnc2)ccc1OCCOc1ccccc1	0.3%	2.7%[46.1 µM]	-4.3%	9.5%
Cc1ccc(-c2csc(N/N=C/C=C/c3ccccc3)n2)cc1	3.4%	-4.7%[46.1 µM]	?	2.82µM*
O=c1[nH]cnc2scc(-c3ccc(Br)cc3)c12	0.1%	9.7%	2.5%	-7.4%
CC(=O)C1=C(c2ccc(Br)cc2)C(=O)c2ccccc2C1=O	0.1%	?	6.31µM*	14.1µM*
O=[N+]([O-])c1cnc(Sc2ccncn2)s1	-0.4%	?	3.16µM*	3.16µM*
Cc1nnc(SCc2nc3ccccc3[nH]2)s1	-0.8%	-16.9%[46.1 µM]	10.1%	9.3%
SMILES	B2AR arrestin	NPSR antag	Gal4-VP16 FLuc	RORg inh
O=C(Nc1ccccn1)C1(c2ccccc2)CCCC1	2.9%	4.1%[46.1 µM]	20µM*	-11.7%
COc1ccc(S(=O)(=O)N2CCN(c3nn(C)c(=O)n(C)c3=O)CC2)cc1	-0.1%	.	.	.
O=C(CSc1nc(Cc2ccccc2)nc2ccccc12)c1ccc2c(c1)OCCO2	-0.3%	-16.2%[46.1 µM]	?	6.31µM*
Cc1cccc(C)c1NC(=O)CN(C)C(=O)c1ccccc1OCc1ccc(F)cc1	0.1%	.	.	.
COC(=O)c1ccc(NC(=O)CCS(=O)(=O)c2ccc(Br)cc2)cc1	0.1%	-9.1%	11.2µM*	8.3%
O=C(Nc1nc2cc3c(cc2s1)OCCO3)c1ccco1	-0.2%	.	6.31µM*	2.51µM*
NCC1OC(OC2C(N)CC(N)[C@@H](O)[C@@H]2OC2O[C@H](CO)[C@@H](O[C@@H]3OC(CN)C(O)C(O)C3N)C2O)C(N)C(O)C1O (stereo not given in full)	.	.	-3.4%	-14.5%
Oc1ccccc1/C=N/NC(=S)NC1CC2CCC1C2 (stereo not given)	0.5%	29.6%	10µM*	6.31µM*
CCOC(=O)N1C(COCc2ccccc2)C=CCS1(=O)=O (stereo not given)	.	.	-0.6%	15.6%
COCCNC(=O)c1cc2oc3ccccc3c2n1C	0.1%	-8.2%[46.1 µM]	1.2%	11.7%
